Source: PubChem
An excerpt weighted towards active compounds, which were near 0.17% of everything screened.
MmCpn inh: M. maripaludis TRiC chaperonin inhibition; 330,000 compounds, 0.031% hits; AID 504842; Potency, µM (doses to about 76.9 µM), hits mostly inhibitors; purified Mm-Cpn ATPase, ADP Transcreener TR-FRET; note: nearly all actives have a fitted effect of over 80% in size
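ATPase read-out: TR-FRET ADP immunoassay (anti-ADP Eu cryptate vs ADP-d2), ex 320 nm, em 590/665 nm; signal drops as ADP forms. Enzyme 25 nM, ATP 10 uM, 30 min at 37°C after 10 min compound preincubation.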
RGS4 inhibitor: blocks human RGS4-accelerated GTP hydrolysis; P49798; Transcreener GDP fluorescence polarization, RGS4-accelerated GTP hydrolysis; Potency, µM (titrated, usually from 114 µM), actives largely listed as inhibitors; 390,000 compounds, 0.039% hits; AID 504845; note: nearly all actives have a fitted effect of over 75% in size
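MLSMR compounds (23 nl, pin-transferred) preincubated 10 min at room temperature with a 500nM (2x) first reagent, then RGS4 at 900nM (2x) plus Transcreener GDP mix added; fluorescence polarization (620/688 nm) read before and after 90 min at 30 °C.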
Pin1 inhibitor: blocks the human prolyl isomerase Pin1 | Q13526 | Pin1 FP peptide displacement, HiFluor488, 10 min | Potency, µM (top dose mostly 115 µM), hits mostly inhibitors | 390,000 compounds, 0.009% hits | AID 504891; active = well fitted inhibition curve with a large enough effect in the polarisation, with a control signal flat, not every such curve was filed as active; inconclusive = small, poorly fitted or top-dose-only effect, or effect the other way, or a change in a side signal; inactive = no such curve, though single readings can be large or run the other way; the % refers to the polarisation
Target sequence (Q13526 whole entry, looked up): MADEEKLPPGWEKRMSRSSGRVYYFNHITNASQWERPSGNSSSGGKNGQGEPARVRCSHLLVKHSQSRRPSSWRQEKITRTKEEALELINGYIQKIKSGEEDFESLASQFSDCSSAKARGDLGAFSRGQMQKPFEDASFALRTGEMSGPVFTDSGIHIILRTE
Glioma ERSR ind: inducers of ER stress response in human glioma cells; AID 602332; 420,000 compounds, 0.02% hits; U87-MG GRP78 promoter luciferase reporter, 16 h; Potency, µM, usual class: activators; note: series mostly up to about 76 µM; nearly all actives have a fitted effect of over 35% in size
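ERSR induction read as luciferase luminescence (Bright-Glo, 10 min at room temperature) in stably transfected human U87-MG glioma cells exposed to compounds for 16 h, using GRP78 as sensor.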
Anesthetic bind: candidate novel general anesthetic via apoferritin binding. P02791. apoferritin/1-aminoanthracene competitive binding, fluorescence. Potency, µM (highest dose often 77.5 µM), actives largely listed as inhibitors. 350,000 compounds, 0.074% hits. AID 485281; note: nearly all actives have a fitted effect of over 20% in size
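Read-out: endpoint 1-AMA fluorescence, excitation 380 nm and emission 535 nm, after compounds sit 10 min at room temperature with 10 uM horse-spleen apoferritin in 50% saturated 1-AMA/PBS. Values come from four-parameter Hill fits.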
B2AR arrestin: recruits beta-arrestin to the human beta2-adrenergic receptor; P07550; beta-arrestin recruitment to beta2AR, cell-based reporter; Potency, µM (top dose mostly 46.1 µM), most hits filed as activators; 330,000 compounds, 0.02% hits; AID 492947; note: nearly all actives have a fitted effect of over 65% in size
Target sequence (P07550 whole entry, looked up): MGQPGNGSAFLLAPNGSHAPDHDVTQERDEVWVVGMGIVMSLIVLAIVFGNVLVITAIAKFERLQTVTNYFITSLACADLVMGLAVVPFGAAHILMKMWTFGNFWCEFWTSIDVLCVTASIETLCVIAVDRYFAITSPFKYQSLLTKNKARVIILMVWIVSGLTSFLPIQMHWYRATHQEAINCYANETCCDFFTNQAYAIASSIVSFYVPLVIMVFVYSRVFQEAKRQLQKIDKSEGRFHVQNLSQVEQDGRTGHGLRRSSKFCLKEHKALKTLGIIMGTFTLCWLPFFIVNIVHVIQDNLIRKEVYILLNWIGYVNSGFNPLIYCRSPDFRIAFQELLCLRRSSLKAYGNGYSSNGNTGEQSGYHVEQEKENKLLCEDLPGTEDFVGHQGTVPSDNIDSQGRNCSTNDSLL
Numbers stand for hits; . = inactive; ? = inconclusive; / = no result shown; ! = not confirmed by another sample; [ ] = another dose, or the depositor's remark. Unless noted, calls come from the whole dose curve; as a rule, active = well fitted curve in the direction sought with a large enough effect; inconclusive = small, poorly fitted or top-dose-only effect, or another doubt; inactive = no such curve, though single readings can be large; an effect the other way counts as inactive or inconclusive.

SMILES	MmCpn inh	RGS4 inhibitor	Pin1 inhibitor	Glioma ERSR ind	Anesthetic bind	B2AR arrestin
Oc1ccccc1/C=N/Nc1nc2ccccc2o1	.	.	.	.	.	14.1µM
COc1cc(/C=N/NC(=O)CSc2cc(C)c(Br)cc2C)ccc1O	.	.	.	.	?	.
O=C(NCCN1CCOCC1)c1cc(-c2ccccc2)on1	.	.	.	?	.	.
N#C/C(=C(\O)Cc1ccccc1)c1nc2ccccc2[nH]1	.	.	.	.	.	.
COc1cc2ncnc(N(C)Cc3csc(C)n3)c2cc1-c1ccc2c(c1)OCO2	/	/	.	/	/	/
CN(C)CCCNc1ncnc2ccc(-c3ccc4c(c3)OCO4)cc12	/	/	.	/	/	/
O=C(COC(=O)CC12CC3CC(CC(C3)C1)C2)Nc1ncc(Cl)cc1Cl	.	.	.	.	20µM	.
Cc1ccc(NS(=O)(=O)c2cc3c(cc2F)NC(=O)CC3)cc1Cl	/	/	.	/	/	/
C=Cc1ccc(Cn2nc(-c3ccc(C)cc3)ccc2=O)cc1	.	.	?	?	16µM	.
Cc1cc2c(s1)c1cnn(Cc3c(F)ccc(Cl)c3F)c(=O)c1n2C	/	/	.	/	/	/
O=C(Nc1nc(-c2ccc(S(=O)(=O)N3CCCCCC3)cc2)cs1)c1ccccc1	35.5µM	?	.	.	.	.
O=C(COC(=O)C12CC3CC(CC(C3)C1)C2)Nc1ncc(Cl)cc1Cl	.	.	.	.	?	.
C/C(N)=C(/C#N)C(=O)COC(=O)CSc1ccccc1	.	.	.	.	.	.
Nc1ccc(C23CC4CC(CC(C4)C2)C3)cc1	.	.	.	.	8.9µM	.
O=C(O)COc1ccc2nsnc2c1Cl	6.31µM	.	.	.	.	.
NC1(C(=O)O)CCc2cc(P(=O)(O)O)ccc21 (stereo not drawn)	/	38µM	/	.	.	/
O=C(CNc1ccc(C(F)(F)F)cc1[N+](=O)[O-])OCC(=O)c1ccccc1	.	.	.	.	28µM	.
CC(=O)NC1C(=O)N(CCN2CCOCC2)c2ccc(C)cc21 (stereo not drawn)	.	.	50µM	.	.	.
Cc1cc2c(s1)c(/C=N/O)c(C(=O)NCc1ccccc1F)n2C	/	/	.	/	/	/
C=CCOc1c(Cl)cc(CNc2ccc(N(C)C)cc2)cc1OC	16µM	?	.	.	?	.
O=C1c2ccccc2C(=O)N1c1ccncc1	/	/	.	/	/	/
CN(C)c1ccc(-c2csc(N3CCC(C(N)=O)CC3)n2)cc1	/	/	.	/	/	/
Cc1cc(SCC(=O)N/N=C/c2ccc(O)c(O)c2O)c(C)cc1Br	.	?	.	.	32µM	.
O=S(=O)(O)c1ccc(O)c2cc(Nc3ccccc3)ccc12	/	?	8.5µM	.	/	/
COc1cc(F)c(S(=O)(=O)N2CCN(S(=O)(=O)c3cccs3)CC2)c(F)c1	/	/	.	/	/	/
SMILES	MmCpn inh	RGS4 inhibitor	Pin1 inhibitor	Glioma ERSR ind	Anesthetic bind	B2AR arrestin
CC(C)(C)NC(=S)NNC(=O)c1cccc(Br)c1	.	.	.	.	.	6.3µM
O=C(O)COc1ccc(C(=O)c2cccs2)c(Cl)c1Cl	/	/	/	.	.	/
Cc1ccc(NS(=O)(=O)c2cc3c(cc2N2CCCCC2)NC(=O)CC3)cc1C	/	/	.	/	/	/
CSc1ccc(/C=N/Nc2cccc(C(=O)O)c2)cc1	.	.	19µM	.	.	.
O=C(Nc1nc(-c2ccc3c(c2)OCCO3)cs1)c1ccc(S(=O)(=O)N2CCCCC2)cc1	.	.	.	.	.	.
O=C(Nc1nc(-c2ccccn2)cs1)c1ccc(-c2ccccc2F)o1	.	.	.	31.6µM	/	.
O=C(Oc1c(CN2CCOCC2)cc(Cl)c2cccnc12)c1ccccc1F	.	.	.	.	.	5.6µM
COc1ccc(-c2c(-c3ccccc3OC)sc3ccccc23)cc1OC	35.5µM	.	.	.	.	.
COc1cc(CNCc2ccccn2)ccc1OCc1ccc(Cl)cc1Cl	.	.	.	.	20µM	.
N#C/C(=C(/O)CCl)c1nc2ccccc2[nH]1	.	.	?	25µM	.	.
COc1cccc(C2c3c(ncn(-c4cccc(F)c4)c3=N)Oc3ccc4ccccc4c32)c1 (stereo not drawn)	/	/	.	/	/	/
Cc1ccc(C(=O)N2CCCCC2)cc1NC1=C(Cl)C(=O)N(Cc2ccccc2)C1=O	.	.	.	.	/	.
COc1ccccc1NC(=O)NNC(=O)COc1ccc2ccccc2c1	.	.	.	.	?	.
COc1nc(NC23CC4CC(CC(C4)C2)C3)nc(OC)n1	.	.	.	.	7.08µM	.
CC(=O)NS(=O)(=O)c1cccnc1Nc1ccc(Cl)c(Cl)c1	.	.[11.4 µM]	.	.	.	.
Cc1ccc(-n2c(C)csc2=N)cc1	.	.	.	.	?	.
CC(=O)Nc1cccc(OCc2cccc(C3Nc4ccccc4C(=O)N3Cc3ccco3)c2)c1 (stereo not drawn)	/	/	.	/	/	/
COc1cccc(C2c3c(ncn(-c4ccccc4C)c3=N)Oc3ccc4ccccc4c32)c1 (stereo not drawn)	/	/	.	/	/	/
Cc1ccc(-c2ccc(=O)n(CC(=O)NCc3ccc(F)cc3)n2)cc1	.	?	.	.	8.9µM	.
CN1CCN(CCCN2c3ccccc3Sc3ccc(C(F)(F)F)cc32)CC1	.[15.4 µM]	19µM!	.	.	.	.
Cc1cccc(C(=O)NC(=S)NNC(=O)c2ccc(Cl)cc2)c1	.	.	.	35.5µM	.	.
O=C1c2ccccc2C(=O)N1c1cccc2ccncc12	/	/	.	/	/	/
O=C(NCCN1CCOCC1)c1cc(-c2cccs2)on1	.	.	.	11.2µM	.	.
Cc1ccc(NS(=O)(=O)c2ccc3c(c2)CC(=O)N3C)cc1C	/	/	.	/	/	/
O=C1c2ccccc2C(=O)N1CCC1=CCCCC1	.	.	.	.	22µM	.
SMILES	MmCpn inh	RGS4 inhibitor	Pin1 inhibitor	Glioma ERSR ind	Anesthetic bind	B2AR arrestin
O=C(O)C1CCN(c2ncc(-c3ccc4c(c3)OCCCO4)s2)CC1	/	/	.	/	/	/
COc1cc(CNCc2ccccn2)ccc1OCc1ccc(Cl)c(Cl)c1	.	.	.	.	?	.
CS(=O)(=O)Nc1ccc([N+](=O)[O-])cc1Oc1ccccc1	.	.	.	.	.	.
Cc1csc(=N)n1-c1ccc(Cl)cc1	.	.	.	.	11µM	.
CCCCCCC/C=C\CCCCCCCCC(=O)O	/	24µM	/	.	/	/
Cc1cc2nc(N3C(=O)CNC3=S)sc2cc1C	.	.	.	.	.	.
O=C(COc1ccc(Cl)cc1)Nc1nc(-c2ccc(S(=O)(=O)N3CCOCC3)cc2)cs1	44.7µM	.	.	.	.	.
NC(=O)C1CCN(c2ncc(-c3cccc(N4CCOCC4)c3)s2)CC1	/	/	.	/	/	/
COc1ccc(C2Nc3ccccc3C(=O)N2Cc2cccc(-c3ccccc3)c2)cc1COc1ccc(NC(C)=O)cc1 (stereo not drawn)	/	/	.	/	/	/
COc1cccc(CNC(=O)Cn2nc(-c3ccc(Cl)cc3)ccc2=O)c1	.	.	.	.	6.3µM!	.
Cc1ccc(O)c(NC2=C(Cl)C(=O)N(Cc3ccccc3)C2=O)c1	.	?	.	.	22.4µM	.
CC12CCC(=O)N1C(C(=O)Nc1nnc(SCc3ccc(F)cc3)s1)CS2 (stereo not drawn)	.	.	.	.	22µM	.
